Reference: PubChem BioAssay AID463173 (ICCB-Longwood Screening Facility, Harvard Medical School, 2010)
Out of some 52,000 compounds screened, about 1,700 (3.3%) were called active. This excerpt belongs to a sample that is enriched for actives. Unmarked numbers belong to inactive results. Cut-off read from the data, not from the text of the source: active = survival mostly below about 52% (no sharp cut-off); inactive = mostly above about 56%.

System: Wild type
Assay: S. aureus survival, RN4220 and DeltatarO strains – OD600, teichoic acid synthesis inhibitors, primary screen (AID 463173)
Settings: S. aureus RN4220 wild type/DeltatarO growth, OD600, 18 h, hits give low values, screened at 18.75 µg/mL (by protocol)

Compound	survival
CCCn1c(SCC(O)c2ccccc2)nc2ccccc21 (stereo unspecified)	86%
O=C(NCCc1ccccc1)C1CCN(c2ncnc3c2nc2n3CCCCC2)CC1	-4% (active)
COc1cccc(-n2c(=O)c3c(C)c(C(=O)N(C)C)sc3n(Cc3cccc(C)c3)c2=O)c1	10% (active)
COc1cc(CNC(=O)c2cnc3c(-c4cccc(C)c4)c(C)nn3c2C)cc(OC)c1OC	74%
COc1ccc2c(c1)-c1nc(NC(=O)c3ccccc3F)sc1CC2	-1% (active)
CC(=O)c1ccc(NC(=O)Cn2ncc3c(C)n(Cc4ccc(F)cc4)c(C)c3c2=O)cc1	74%
Fc1ccc(CNc2nc(-c3ccc(Cl)cc3)cc(C(F)(F)F)n2)cc1	-5% (active)
O=C(Cn1c(=O)nc(-c2ccccc2)c2ccccc21)NCCCc1ccccc1	60%
Cc1ccc(Nc2c(-c3ccc(C)cc3)nc3c(C)cccn23)cc1	-1% (active)
CN1CCN(C(CNC(=O)c2ccc(F)cc2)c2ccc3c(c2)OCO3)CC1 (stereo unspecified)	70%
CCc1ccc(NC(=O)C2CCCN(S(=O)(=O)c3ccc(F)cc3)C2)cc1 (stereo unspecified)	75%
CC(C)N(C(=O)Cn1cc(S(=O)(=O)Cc2ccc(Br)cc2)c2ccccc21)C(C)C	80%
CCN1CCN(c2c(S(=O)(=O)c3ccccc3)cnc3ccc(Cl)cc23)CC1	119%
COc1cc2ccccc2cc1C(=O)Nc1cccc(-c2nc3ccccc3o2)c1	1% (active)
Cc1cccc(C(=O)Nc2sc3c(c2C(=O)N2CCCCC2)CCC(C)C3)c1 (stereo unspecified)	-1% (active)
Cc1c(Cl)cccc1NC(=O)Cn1c(=O)n(Cc2nc(-c3ccccc3)no2)c(=O)c2cc3c(cc21)OCO3	135%
CCCN(C(=O)c1cc2c(s1)-c1c(C)cccc1OC2)c1ccc(OCC)cc1	95%
O=S(=O)(Nc1ccc2oc3c(c2c1)CCCC3)c1cc(Cl)ccc1Cl	46%
CCCOc1ccc(Cn2c(=O)sc3ccccc32)cc1	-4% (active)
CNC(=O)c1c[nH]c2ccc(S(=O)(=O)Nc3cccc(Cl)c3C)cc2c1=O	82%
O=C(CCC1N=C2c3ccccc3N=C(SCc3ccccc3Cl)N2C1=O)N1CCN(c2ccccc2)CC1 (stereo unspecified)	65%
C=CCc1cccc2cc(-c3nc4ccc(C(=O)O)cc4[nH]3)c(=O)oc12	83%
COc1ccc2c(c1)c(=O)c(C(=O)c1ccc(F)cc1)cn2CC(=O)Nc1ccc2c(c1)OCO2	91%
CN1CCN(c2ncc3c(n2)CCN(Cc2cc(Br)cs2)C3)CC1	129%

Compound	survival
COc1ccc(CCNC(=O)c2nc(SCc3ccc(F)cc3)ncc2Cl)cc1OC	86%
CCOc1cccc(C2Nc3ccccc3-c3cc(C)nn32)c1O (stereo unspecified)	145%
Cc1cccc(C(=O)N2CCc3cc(CNC(=O)c4cc5ccccc5[nH]4)ccc32)c1	72%
CCOC(=O)c1c(S(=O)(=O)NCC(=O)Nc2cc(C)ccc2C)c(C)n(C)c1C	66%
Cc1ccc(NC(=O)c2ccc(Cl)cc2Cl)c(C(=O)c2ccccc2)c1	1% (active)
COc1ccc(-c2noc(COc3ccc(Br)cc3C)n2)cc1OC	11% (active)
O=C(CCSCc1ccccc1Cl)NCc1ccc(F)cc1Cl	0% (active)
O=C(Nc1ccc(C(=O)OCc2cc(=O)n3nc(C4CC4)sc3n2)cc1)c1ccccc1	70%
O=C(NCCCO)c1cc2sc3ccccc3c2s1	103%
CCOc1cccc2c1N[C@@H](c1ccc(C(=O)O)cc1)[C@H]1CC=C[C@@H]21	78%
CCOC(=O)c1c(NC(=O)c2noc3c2CC(C(C)(C)C)CC3)sc2c1CCCC2 (stereo unspecified)	88%
COc1ccc(NC(=O)c2oc3ccccc3c2NC(=O)c2cc(C)cc(C)c2)c(OC)c1	79%
Cc1cc(C)cc(NS(=O)(=O)c2ccc3[nH]cc(C(=O)NCc4ccccc4Cl)c(=O)c3c2)c1	111%
Cc1cccc(-c2nc3ccccc3n2Cc2ccccc2)c1	1% (active)
CCn1c(=O)c2cc(C(=O)N(CC(C)C)CC(C)C)sc2c2ccccc21	-1% (active)
CCc1ccccc1NC(=O)CSc1nnc(-c2ccccc2)c(-c2ccccc2)n1	69%
O=c1[nH]c2ccccc2c(O)c1-c1nc2ccccc2c(=O)[nH]1	109%
CCC(=O)Oc1c(Sc2ccc(Cl)cc2)c(C)nn1C(C)(C)C	60%
O=S(=O)(Nc1cccc(-c2ccc(N3CCCCC3)nn2)c1)c1cccc(F)c1	119%
O=C(C1c2ccccc2Oc2ccccc21)N1CCCCC1	103%
COc1cc(NC(=O)N2CCN(c3cc(-c4noc(C)n4)ccc3C)CC2)cc(OC)c1OC	14% (active)
CCOC(=O)c1[nH]c2ccccc2c1N=CN(C)C	104%
O=c1cc(-c2ccccc2)nc(SCc2nc(-c3cccc(C(F)(F)F)c3)no2)[nH]1	83%
CCC(C)n1c(=O)c2sccc2n2c(CCCC(=O)Nc3ccc(F)cc3)nnc12 (stereo unspecified)	97%

Compound	survival
CCOc1ccc(CCNC(=O)c2cnc3c(-c4ccc(F)cc4)c(C)nn3c2C)cc1OCC	159%
Cc1ccc2scc(N3CCN(c4ccccc4)CC3)c(=O)c2c1	74%
Cc1cc(C)cc(NS(=O)(=O)c2ccc3[nH]cc(C(=O)NC4CCCCC4)c(=O)c3c2)c1	27%
Cc1nc2ccn(Cc3cccs3)c(=O)c2cc1C(=O)Nc1ccccc1	91%
CC1=C(C(=O)Nc2cccc(C(F)(F)F)c2)C2(CCN(C(C)C)CC2)OC1=O	91%
COc1cc(C)cc2oc(=O)c(CC(=O)NCCc3ccc(Cl)cc3)c(C)c12	118%
COc1nc(C)c(/C=C/C(=O)N(C(=O)NC2CCCCC2)C2CCCCC2)c(OC)n1	101%
O=C(CCN1CCCCC1)Nc1ccccc1	110%
COc1ccc(OC)c(NC(=O)c2sc3nc4c(cc3c2N)CCCCCC4)c1	70%
COc1ccc2c(c1)c1c(c(=O)n(CCc3ccccc3)c(=O)n1Cc1ccc(Cl)cc1)n2C	63%
CCOCCCn1c(SCC(=O)Nc2ccc(C)cc2)nc2ccccc2c1=O	83%
CCOC(=O)Cn1c(=N)n(Cc2ccc(C(C)(C)C)cc2)c2ccccc21	95%
COc1ccc(Cl)c2sc(NC(=O)c3ccc(S(=O)(=O)N4CCCC4)cc3)nc12	73%
CCOc1ccccc1Nc1sc(C(=O)c2ccc(Cl)cc2)c(N)c1S(=O)(=O)c1ccccc1	19%
Cc1oc2ncnc(N3CCCCC3)c2c1C(=O)NCC1CCN(Cc2cccc(F)c2)CC1	-6% (active)
CC1(C)CC(=O)c2cc(C(=O)Nc3ccc(Br)cc3)c(=O)n(-c3ccc(Cl)cc3)c2C1	74%
CCOC(=O)C1CCN(S(=O)(=O)c2cc(-c3onc(C)c3C)ccc2C)CC1	81%
Cc1ccc(C(=O)Nc2ccc(-n3c(C)nc4ccccc4c3=O)cc2)cc1[N+](=O)[O-]	121%
CCOCCc1nn2c(=O)cc(COC(=O)Cc3ccccc3)nc2s1	-1% (active)
CC1CCN(C(=O)CSc2nc(-c3ccc(F)cc3)cc(C(F)(F)F)n2)CC1	11% (active)
CCOc1ccc(CC(=O)NCCc2csc(-c3ccc(C(F)(F)F)cc3)n2)cc1	90%
CCOc1ccccc1N1CC(c2nc3ccccc3n2CCCOc2ccccc2OC)CC1=O (stereo unspecified)	79%
Cc1ccccc1NC(=O)Cn1nc(-c2ccccc2)nc(Cc2ccccc2)c1=O	70%
CCC(C)Sc1oc(-c2ccco2)nc1S(=O)(=O)c1ccc(Cl)cc1 (stereo unspecified)	25%

Compound	survival
COc1ccc(-c2nc(N)n(C(C)=O)n2)cc1	107%
COCCn1c(C)cc(O)c(C(c2ccccc2)N2CCN(C)CC2)c1=O (stereo unspecified)	87%
COCCCNc1cc(C)nc2ccccc12	121%
Cc1ccn2c(Nc3ccccc3C)c(-c3cccnc3)nc2c1	71%
CCOC(=O)c1ccc(NC(=O)c2noc3c2CCCC3)cc1	-2% (active)
Cc1ccc(Cn2c(C(C)NC(=O)c3ccccc3)nc3ccccc32)cc1 (stereo unspecified)	91%
CCOc1ccccc1-c1nc(=S)[nH][nH]1	110%
COc1ccc2c(c1)c1c(c(=O)n(-c3ccccc3C)c(=O)n1CC(N)=O)n2C	82%
CNS(=O)(=O)c1cn(CC(=O)N2CCN(c3ccc(OC)cc3)CC2)cc1S(=O)(=O)NC	69%
CC(C)CC(NC(=O)C1CCCCC1)C(=O)Nc1cccc(C(F)(F)F)c1 (stereo unspecified)	64%
CCCNC(=O)Cn1c(=O)c2cccn2c2cccnc21	89%
CN(C)c1ccc(C(CNS(=O)(=O)c2ccccc2)N2CCc3ccccc32)cc1 (stereo unspecified)	80%
COc1ccc(-c2noc(CN(C(=O)c3cc(OC)c(OC)cc3OC)C(C)C)n2)cc1	86%
COc1cc(NC(=O)CSc2ncc3c(n2)-c2ccc(Cl)cc2N(Cc2ccccc2)S3(=O)=O)cc(OC)c1	65%
CCCN(CCC)CC(O)Cn1cc(/C=C/C(=O)c2ccc(OCC)cc2)c2ccccc21 (stereo unspecified)	23% (active)
COc1ccc(CNC(=O)c2ccc3nc(CCc4ccccc4)oc3c2)cc1	-2% (active)
Cc1coc2c(C)c3oc(=O)c(CCC(=O)NCCc4ccccc4)c(C)c3cc12	84%
Cc1c(CNC2CCCCCC2)c(C(=O)O)c(C)n1Cc1ccc(F)cc1	98%
NC(=O)c1c(NC(=O)c2noc3c2CCCC3)sc2c1CCCC2	73%
COc1cccc(CNC(=O)c2ccc3nc(-c4ccccc4)c(-c4ccccc4)nc3c2)c1OC	71%
CCOc1ccccc1NC(=O)Cn1nc2c3cc(F)ccc3n(Cc3cccc(C)c3)cc-2c1=O	81%
S=c1nc[nH]c2c1[nH]c1ccccc12	98%
CC(Sc1nnc(-c2ccccc2)n1N)C(=O)O (stereo unspecified)	109%
CCS(=O)(=O)c1ccccc1C(=O)N(Cc1cccnc1)c1nc2cc(C)c(C)cc2s1	118%
